# Several values for one entry are separate records, joined by “and”; a condition that tells them apart may be missing. Equal entries are not always repeated. For part of these data: Results with a measured potency or affinity are listed apart. Activity calls are given as the source filed them. Unless noted, no stated cut-off is given here; in the data, active means parasite load remaining mostly below about 12% (no sharp cut-off); inactive means mostly above about 10%. Bridge positions count the residues as written; N and C are the ends. Square brackets hold non-standard residues; d marks the D form. Peptide text beside a SMILES is read from it. * marks the point of attachment. Octanoyl(6-Me) = CCC(C)CCCCC(=O)*; Dab = NCC[CH](N)C(=O)O
# Tests used:
# [1] = ICB984 medulloblastoma cell growth inhibition, synergistic combos for chromothripsis tumors, cisplatin or BGB combos (AID 1671451; call rule not given here;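 further: cells exposed for 96 hours before readout; 0% = vehicle DMSO and 100% = killing by high DMSO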); details: ICB984 medulloblastoma cells, drug combinations, stronger effect = higher value
# [2] = polyglutamine-triggered caspase-3 activation inhibitors, cell-based (AID 1583); details: polyglutamine-induced caspase-3 activation, cell assay; stronger effect = higher value;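 tested at 10 µM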
# [3] = suppressors of polyQ aggregation in yeast, 75Q-TubU reporter (AID 1593); details: Yeast 75Q polyglutamine aggregation reporter
# [4] = rescue of polyQ-huntingtin neuronal dysfunction in worms, whole organism, C. elegans mechanosensory neurons, N-terminal huntingtin (AID 1599); details: touch response, stronger effect = higher value
# [5] = inhibitors of mitochondrial cytochrome c release, biochemical, purified mitochondria (AID 1603); details: stronger effect = lower value;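 further: mouse liver mitochondria challenged with calcium chloride; signal normalized to the plate average as 100%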
# [6] = inhibitors of polyQ protein aggregation (AID 1604); details: polyglutamine-induced protein aggregation inhibition assay; stronger effect = higher value; tested at 2.5 µM
# [7] = enhancers of glutamate uptake in motor neurons, MN-1 cell line (AID 1612); details: MN-1 motor neuron cells, stronger effect = higher value;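 further: tested at 1 µM final; 0% = mean of DMSO vehicle wells on each plate; positive means more glutamate uptake than control and negative means less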
# [8] = reducers of polyQ inclusions in PC12 cells, cell-based, NGF-treated PC12, GFPQ80 (AID 1614); details: PC12 NGF-treated GFP-polyQ80 inclusion reduction;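 further: lower means fewer inclusions and 0 means no inclusions at all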
# [9] = suppressors of polyglutamine aggregation in yeast, 75Q-TubH (AID 1616); details: S. cerevisiae 75Q-TubH polyglutamine aggregation suppression; stronger effect = higher value
# [10] = target: 6-phosphogluconate dehydrogenase, decarboxylating (Homo sapiens) (UniProt P52209); test: 6PGD enzyme inhibitors, primary screen, biochemical, human, recombinant enzyme, NADPH absorbance (AID 1159550;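 active means at least 20% inhibition of 6-phosphogluconate dehydrogenase activity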); details: recombinant 6PGD, NADPH absorbance 341 nm; at 10 µM; stronger effect = higher value
# Sequence of 6-phosphogluconate dehydrogenase, decarboxylating (Homo sapiens) (P52209 whole entry, looked up): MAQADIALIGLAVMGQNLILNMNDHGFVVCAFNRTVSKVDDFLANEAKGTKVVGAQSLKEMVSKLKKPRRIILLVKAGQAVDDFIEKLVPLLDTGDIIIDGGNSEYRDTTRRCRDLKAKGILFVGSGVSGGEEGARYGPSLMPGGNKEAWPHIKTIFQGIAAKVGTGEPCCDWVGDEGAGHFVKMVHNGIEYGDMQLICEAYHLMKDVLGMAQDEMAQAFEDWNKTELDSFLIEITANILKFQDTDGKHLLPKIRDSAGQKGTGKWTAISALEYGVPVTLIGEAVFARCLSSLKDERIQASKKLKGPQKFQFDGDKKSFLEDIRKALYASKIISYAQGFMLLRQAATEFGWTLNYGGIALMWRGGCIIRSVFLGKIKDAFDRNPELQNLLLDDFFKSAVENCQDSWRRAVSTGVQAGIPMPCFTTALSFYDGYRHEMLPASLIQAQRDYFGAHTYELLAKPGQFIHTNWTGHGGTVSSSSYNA
# [11] = differential killing of epithelial or mesenchymal cells, primary screen, imaging, PC-3E GFP, TEM4-18 mCherry, co-culture (AID 1345086;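 active means compounds killing one labelled cell type while sparing the other, by normalised counts and ratio limits, not self-fluorescent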;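 on all read-outs here: cells exposed to compound for 72 h before imaging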;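 on red/green cell ratio (normalised): normalised mesenchymal count divided by normalised epithelial count so high means epithelial killing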); details: imaging cell counts, at 1 µM; for red/green cell ratio (normalised): actives lie on both sides, counts scaled to control wells, 1 = unselective
# [12] = survival rescue of mitochondrial mutant cells in low glucose, primary screen, MELAS cybrids, Rieske KO mouse fibroblasts, CellTiter-Glo (AID 1508586;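 active means mean z-score across replicates of 1.96 or higher in either the MELAS or the Rieske mutant cell line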;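 further: z relative to plate mean and SD of compound and empty wells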)
# [13] = target: NAD(+) hydrolase SARM1 (Homo sapiens) (UniProt Q6SZW1); test: SARM1 TIR NADase inhibitors, cell lysate, NAD-Glo luminescence (AID 1508614;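 active means compound whose remaining NAD level is above about 45 nM, limit read from the data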); details: SAM-TIR HEK293T lysate NADase, at 1 µM, stronger effect = higher value
# Sequence of NAD(+) hydrolase SARM1 (Homo sapiens) (Q6SZW1 whole entry, looked up, the tested form may be a part): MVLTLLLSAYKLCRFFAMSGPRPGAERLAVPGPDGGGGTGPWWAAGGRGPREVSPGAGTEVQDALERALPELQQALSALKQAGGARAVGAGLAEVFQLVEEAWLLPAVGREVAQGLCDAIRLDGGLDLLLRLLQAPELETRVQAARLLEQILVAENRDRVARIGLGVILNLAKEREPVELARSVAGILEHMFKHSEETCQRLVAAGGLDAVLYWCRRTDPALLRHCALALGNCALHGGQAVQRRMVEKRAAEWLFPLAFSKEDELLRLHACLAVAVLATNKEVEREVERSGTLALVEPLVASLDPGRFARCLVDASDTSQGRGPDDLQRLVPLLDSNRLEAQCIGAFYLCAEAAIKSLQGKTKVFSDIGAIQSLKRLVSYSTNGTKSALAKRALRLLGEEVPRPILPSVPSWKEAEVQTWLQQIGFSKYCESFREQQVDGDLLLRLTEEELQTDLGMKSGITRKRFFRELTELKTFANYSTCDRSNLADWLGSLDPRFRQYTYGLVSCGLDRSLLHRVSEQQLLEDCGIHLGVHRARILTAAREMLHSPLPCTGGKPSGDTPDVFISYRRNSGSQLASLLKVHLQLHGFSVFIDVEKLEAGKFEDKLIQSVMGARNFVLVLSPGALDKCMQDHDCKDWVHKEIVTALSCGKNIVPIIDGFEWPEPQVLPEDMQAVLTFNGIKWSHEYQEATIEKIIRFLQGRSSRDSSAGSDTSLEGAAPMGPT
# [14] = target: Mitogen-activated protein kinase 7 (Homo sapiens) (UniProt Q13164); test: ERK5 transactivation activators in reporter cells, primary screen, cell-based, HTS (AID 1508626;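 active means luciferase signal above three times the same-plate solvent-only control wells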;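 further: luciferase driven by Gal4-ERK5 fusion binding five Gal4 sites before minimal TATA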); details: HeLa Gal4-ERK5 transactivation, 18 h, at 5 µM, stronger effect = higher value
# Sequence of Mitogen-activated protein kinase 7 (Homo sapiens) (Q13164 whole entry, looked up, the tested form may be a part): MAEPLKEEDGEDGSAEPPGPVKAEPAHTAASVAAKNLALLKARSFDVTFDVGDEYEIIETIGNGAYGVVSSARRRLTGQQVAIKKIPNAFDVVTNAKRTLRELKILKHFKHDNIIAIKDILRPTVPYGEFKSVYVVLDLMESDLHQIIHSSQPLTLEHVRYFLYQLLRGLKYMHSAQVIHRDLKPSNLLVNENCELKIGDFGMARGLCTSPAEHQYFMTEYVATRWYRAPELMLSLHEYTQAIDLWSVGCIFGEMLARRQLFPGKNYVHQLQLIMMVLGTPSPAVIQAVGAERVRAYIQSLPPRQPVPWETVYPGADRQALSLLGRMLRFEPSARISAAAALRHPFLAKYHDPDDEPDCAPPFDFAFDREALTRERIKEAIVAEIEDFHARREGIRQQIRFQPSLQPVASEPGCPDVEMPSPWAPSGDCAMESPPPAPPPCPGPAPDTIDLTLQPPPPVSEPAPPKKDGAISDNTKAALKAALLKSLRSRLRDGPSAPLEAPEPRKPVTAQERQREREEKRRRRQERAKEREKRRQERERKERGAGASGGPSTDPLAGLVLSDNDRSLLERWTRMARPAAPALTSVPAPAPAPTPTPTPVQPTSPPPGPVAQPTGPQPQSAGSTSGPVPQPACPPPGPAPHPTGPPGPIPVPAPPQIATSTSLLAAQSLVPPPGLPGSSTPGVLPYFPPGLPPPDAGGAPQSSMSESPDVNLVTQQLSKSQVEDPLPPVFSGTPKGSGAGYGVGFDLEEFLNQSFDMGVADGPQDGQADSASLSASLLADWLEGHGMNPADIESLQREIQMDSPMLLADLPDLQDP
# [15] = viability rescue of complex I mutant cybrids, primary screen, cell-based, galactose medium, ATP luminescence (AID 1645843;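 active means z-score of at least 1.8 in each of two replicates, scored against plate mean and spread of sample wells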;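 further: positive z means more ATP and so rescue of galactose-driven cybrid death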); details: complex I mutant cybrid cells, 72 h, stronger effect = higher value
# [16] = liver-stage malaria parasite growth inhibition, primary screen, cell-based, HepG2, luciferase luminescence, HepG2 viability (AID 624349);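 further: 100% = mean of DMSO negative control wells on the same plate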; details: P. berghei liver stage in HepG2, luciferase luminescence, concentration not given here; parasite load remaining: stronger effect = lower value; viability: measured here: HepG2 viability without parasites
# [17] = sensitizers of A549 cells to miR-34 induction, primary screen, imaging, A549 dox-inducible miR-34, nuclei and caspase counts (AID 1347080;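 active means compounds whose cell count with miR-34 switched on is under 0.7 times the count with it off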); details: A549 miR-34 inducible, Hoechst nuclei count, 48 h
# [18] = measured here: epithelial PC-3E GFP cell survival
# [19] = measured here: mesenchymal TEM4-18 mCherry cell survival
# [20] = stronger effect = lower value, cell number ratio, induced over uninduced
# [21] = measured here: relative caspase fold change +Dox/-Dox
# [22] = measured here: total cells with miR-34 induction, stronger effect = lower value
# [23] = measured here: total cells without miR-34 induction
smiles,measurement,setting,value
COc1c2ccoc2cc2oc(=O)ccc12,inhibition,"[1]; BGB IC20 combo, at 0.005 µM",-7.99%
same,inhibition,"[1]; BGB IC40 combo, at 0.005 µM",-11.7%
same,inhibition,"[1]; BGB IC40 combo, at 0.05 µM",-24.6%
same,inhibition,[1]; at 0.5 µM,-24.1% (inactive)
same,inhibition,"[1]; cisplatin combo, at 0.05 µM",-24.6%
same,inhibition,"[1]; cisplatin combo, at 0.5 µM",-26.9%
same,inhibition,"[1]; cisplatin combo, at 5 µM",-4.96%
same,inhibition,"[1]; measured here: 5 uM single agent, at 5 µM",-16.8%
CCCCN1CCCCC1C(=O)Nc1c(C)cccc1C (centres undefined),inhibition,[2],17%
same,score,[3],1.42
same,rescue above control,[4],-7.52
same,cytochrome c release ratio,[5],0.81
same,inhibition of aggregation,[6],-27.4%
same,glutamate uptake change,[7],1.83%
same,inclusion score,[8],2
same,aggregation suppression score,[9],1.3
same,inhibition,[10],3.83% (inactive)
same,red/green cell ratio (normalised),[11],1.17 (inactive)
same,normalised cell number,[11]; [18],1.13
same,normalised cell number,[11]; [19],1.33
same,z-score,"[12]; MELAS cybrid survival, CellTiter-Glo 48 h, stronger effect = higher value",-0.429 (inactive) and 0.622 (inactive) and -0.162 (inactive)
same,z-score,"[12]; Rieske KO mouse fibroblast survival, CellTiter-Glo 72 h",-0.124 and 0.613 and -0.528
same,remaining NAD,[13],10 nM (inactive)
same,luciferase signal,[14],68 AU (inactive)
same,z-score,[15],0.545 (inactive)
CCC(C)CCCCC(=O)NC(CCN)C(=O)NC(C(=O)NC(CCN)C(=O)NC1CCNC(=O)C(C(C)O)NC(=O)C(CCN)NC(=O)C(CCN)NC(=O)C(CC(C)C)NC(=O)C(Cc2ccccc2)NC(=O)C(CCN)NC1=O)C(C)O (centres undefined) ({Octanoyl(6-Me)}-[Dab]T[Dab][Dab][Dab]FL[Dab][Dab]T; lactam 4-C; configuration not given here),inhibition,[2],15%
same,score,[3],0.73
same,rescue above control,[4],0
same,cytochrome c release ratio,[5],7.61
same,inhibition of aggregation,[6],70.5%
same,glutamate uptake change,[7],-11.7%
same,inclusion score,[8],2
same,aggregation suppression score,[9],0.739
same,parasite load remaining,[16],82.5% (inactive) and 41.4% (inactive)
same,viability,[16],77.7% and 91.4%
same,inhibition,[10],11% (inactive)
same,red/green cell ratio (normalised),[11],1.23 (inactive)
same,normalised cell number,[11]; [18],0.93
same,normalised cell number,[11]; [19],1.14
same,fold change,[17]; [20],0.886 (inactive)
same,fold change,[17]; [21],2.98
same,cell count,[17]; [22],11700
same,cell count,[17]; [23],13200
same,remaining NAD,[13],10 nM (inactive)
CC1=C(/C=C/C(C)=C/C=C/C(C)=C/CO)C(C)(C)CCC1,inhibition,[2],25.6%
same,score,[3],-0.82
same,rescue above control,[4],28.1
same,cytochrome c release ratio,[5],1.19
same,inhibition of aggregation,[6],88.9%
same,glutamate uptake change,[7],-6.81%
same,aggregation suppression score,[9],0.11
same,parasite load remaining,[16],115% (inactive) and 48.9% (inactive)
same,viability,[16],69.5% and 99.6%
same,inhibition,[10],-7.77% (inactive)
same,red/green cell ratio (normalised),[11],1.32 (inactive)
same,normalised cell number,[11]; [18],0.9
same,normalised cell number,[11]; [19],1.18
same,fold change,[17]; [20],0.915 (inactive)
same,fold change,[17]; [21],2.67
same,cell count,[17]; [22],11800
same,cell count,[17]; [23],12800
same,remaining NAD,[13],10 nM (inactive)
same,luciferase signal,[14],48 AU (inactive)
O=c1[nH]c(=O)n(C2C[C@H](O)[C@@H](CO)O2)cc1C(F)(F)F (some centres undefined),parasite load remaining,[16],74% (inactive) and 246% (inactive) and 30.9% (inactive)
same,viability,[16],71.7% and 82.9% and 99%
same,inhibition,[10],10.3% (inactive)
same,red/green cell ratio (normalised),[11],1.34 (inactive)
same,normalised cell number,[11]; [18],0.93
same,normalised cell number,[11]; [19],1.25
same,fold change,[17]; [20],1.06 (inactive) and 0.925 (inactive)
same,fold change,[17]; [21],0.737 and 3.77
same,cell count,[17]; [22],2260 and 12300
same,cell count,[17]; [23],2140 and 13300
C[n+]1cccc(C(=O)[O-])c1,parasite load remaining,[16],79.8% (inactive)
same,viability,[16],103%
same,inhibition,[10],-5.32% (inactive)
same,red/green cell ratio (normalised),[11],0.83 (inactive)
same,normalised cell number,[11]; [18],0.9
same,normalised cell number,[11]; [19],0.75
same,fold change,[17]; [20],0.877 (inactive)
same,fold change,[17]; [21],1.44
same,cell count,[17]; [22],9790
same,cell count,[17]; [23],11200
same,luciferase signal,[14],44 AU (inactive)
